Screens as filed in PubChem.
D3 antag: antagonists of human D3 dopamine receptor; P35462; D3R cells, DiscoveRx beta-arrestin luminescence, antagonist mode; stronger effect = lower value; max response, negative = inhibition, %; hit rate 2.5% among 360,000; AID 652054; in the data active means max response below about -50%; inconclusive means no clear call, values can overlap the other calls; further: on the % scale 0 is the no-effect control and ±100 the full control effect
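Cells expressing the human receptor were seeded at 1500 cells/well, incubated overnight at 37 degrees C in 5% CO2, then exposed to library compounds with dopamine controls for 90 minutes at 37 degrees C before luminescent detection.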
DRD3 agonist: agonists of human D3 dopamine receptor; P35462; D3R DiscoveRx beta-arrestin cells, luminescence, 90 min; max activation, %; hit rate 0.58% among 410,000; AID 652048; in the data active means max activation above about 30%; further: 0% is about no effect
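Cells at 1500/well, incubated overnight, then treated with pinned compounds (dopamine as control) for 90 min at 37 degrees C. DiscoveRx reagent added for 30 - 60 minutes at room temperature; luminescence read.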
ERG Ets-DNA blk: ERG Ets/DNA interaction inhibition; AID 624246; fluorescence polarization, His-ERG Ets domain / labelled DNA; hit rate 0.028% among 370,000; Potency, µM (series often up to 76.9 µM), for the others: at the top dose FP activity, negative = inhibition, most hits filed as inhibitors; P11308; active means well fitted inhibition curve with a large enough effect in the polarisation, with a control signal flat; inconclusive means small, poorly fitted or top-dose-only effect, or effect the other way, or a change in a side signal; inactive means no such curve, though single readings can be large or run the other way; the % refers to the polarisation;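 further: polarization taken with two DNA probes labelled with fluorescein and Texas red; potency means the concentration at half of the fitted maximal effect; % of control where 0% means no effect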
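His-tagged ERG Ets domain (1 uM in the protein solution; 300mM KCl, 50mM Tris-HCl, 1mM EDTA, 1mM DTT, pH 7.5) received compound, then a probe mix of 5 nM fluorescein-DNA and 100nM Texas-615-DNA. Fluorescence polarization was read for both dyes.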
D1 antagonist: human D1 dopamine receptor antagonism | P21728 | HEK293 TREx D1 cells, calcium flux, dopamine EC80; stronger effect = lower value | activity change, negative = inhibition, % at 10 µM | hit rate 3.2% among 360,000 | AID 504652; in the data active means activity change below about -30%; further: on the % scale 0 is the no-effect control and ±100 the full control effect
Target sequence (P21728 whole entry, looked up): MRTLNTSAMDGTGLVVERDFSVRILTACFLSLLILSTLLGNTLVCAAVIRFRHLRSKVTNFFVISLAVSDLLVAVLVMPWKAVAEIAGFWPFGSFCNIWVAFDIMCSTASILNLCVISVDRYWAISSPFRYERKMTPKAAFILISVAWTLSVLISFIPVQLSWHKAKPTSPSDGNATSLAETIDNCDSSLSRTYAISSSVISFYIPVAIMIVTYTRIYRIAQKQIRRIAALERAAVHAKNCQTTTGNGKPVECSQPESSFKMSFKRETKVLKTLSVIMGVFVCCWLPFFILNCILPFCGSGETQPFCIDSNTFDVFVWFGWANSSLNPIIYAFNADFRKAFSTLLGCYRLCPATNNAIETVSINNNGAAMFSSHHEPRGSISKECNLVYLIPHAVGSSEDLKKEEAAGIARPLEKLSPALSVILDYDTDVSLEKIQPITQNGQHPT
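Antagonism measured as reduced calcium response to an EC80 dopamine addition following 180 s compound pre-read; cells were inducible HEK293 Trex D1 plated overnight at 30 C, read kinetically at 1 cycle/sec.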
D1 agonist: activates the human D1 dopamine receptor; hit rate 1% among 360,000; activation, % at 2 µM; HEK293 T-REx D1 cells, calcium flux, agonist mode; in the data active means activation above about 30%; further: 0% is about no effect
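Inducible HEK293 T-REx D1 cells, force-coupled to calcium signalling, were plated at 4000 cells/well with tetracycline and held overnight at 30 C. After no-wash calcium dye loading, compound-evoked calcium rise over 180 s flagged agonists.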
D1 PAM: enhances dopamine response at the human D1 receptor. P21728. HEK293 TREx D1 cells, calcium flux, dopamine EC20 potentiation. potentiation, % at 10 µM. hit rate 0.036% among 360,000. AID 504651; in the data active means potentiation above about 30%; further: 0% is about no effect
* hit, by the source's call; ? = inconclusive; · = not tested or not shown; [ ] = dose if it differs, or a comment. Rows were chosen to be rich in hits. Some 6.1% of all compounds tested hit in one or more screens of this group.

SMILES | D3 antag | DRD3 agonist | ERG Ets-DNA blk | D1 antagonist | D1 agonist | D1 PAM
Cc1cccc(C(=O)NC(=S)Nc2ccc(S(=O)(=O)N3CCN(C)CC3)cc2)c1 | -19 | 0 | -12% | -28 | 6 | -21
CCN1CCc2c(sc(-n3cccc3)c2C(C)NC(=O)Nc2ccc(Br)cc2)C1 (stereo unspecified) | · | -21 | -6% | 9 | 11 | -2
CN(C1=C(NC(=O)c2ccccc2)C(=O)c2ccccc2C1=O)C1CCS(=O)(=O)C1 (stereo unspecified) | -54* | -13 | 6% | -4 | 0 | -5
COc1ccc(CNC[C@H]2O[C@@H](n3ccc(=O)[nH]c3=O)[C@H](O)[C@@H]2O)cc1OC | -59* | -6 | 3% | · | · | ·
CC(C)N(CCCNC(=O)Cn1ncc2c([nH]c3ccccc32)c1=O)Cc1ccccc1 | 10 | -4 | 0% | 11 | 2 | -2
CN(Cc1ccccc1)c1nc(-c2ccc([N+](=O)[O-])cc2)nc2ccccc12 | -54* | 3 | -5% | 19 | 11 | 1
CC(=Nc1ccc(C)cc1)c1sc2ccccc2c1O | ? | -11 | · | -22 | 61* | -8
NNC(=O)c1ccc(N2CCc3ccccc32)c([N+](=O)[O-])c1 | -5 | -3 | -7% | -33* | 1 | -2
CCc1nc(SCC(=O)c2c[nH]c3ccccc23)n[nH]1 | -5 | 3 | -2%[15.4 µM] | -16 | 2 | 0
O=C(NCC1CCCCC1)c1ccc(Br)o1 | 9 | -1 | -4% | 9 | 1 | -2
CCCNS(=O)(=O)c1ccc(CCC(=O)Nc2cc(Cl)ccc2Oc2ccccc2)cc1 | 31 | 30* | -2% | -20 | 1 | -9
O=C(N/N=C/c1c(O)ccc2ccccc12)c1cccnc1 | 25 | 26 | 4% | 6 | 42* | 5
O=C(COC(=O)c1n[nH]c2ccccc12)NCCc1ccc(Cl)cc1 | 3 | 7 | 6% | -30* | 20 | ·
CCN1CCN(C(=S)Nc2ccc3nc4n(c(=O)c3c2)CCCCC4)CC1 | 10 | -9 | -11% | -2 | 36* | -4
NC(=O)c1ccc(Nc2nc(C(N)c3ccccc3Cl)cs2)cc1 (stereo unspecified) | 5 | 6 | · | · | · | ·
O=c1[nH][nH]c(-c2ccccc2)c1C=Nc1cccc(Cl)c1 | ? | 0 | -2% | -34* | 0 | -10
Cc1cccc(C)c1OCC(=O)Nc1oc(-c2ccccc2)c(-c2ccccc2)c1C#N | 26 | 26 | -5% | · | · | ·
CCOc1ccc(OCc2cccc(C(=O)N3CCCCCC3)c2)cc1 | 8 | 2 | -1% | -21 | 10 | -6
NS(=O)(=O)c1ccc(NC(=O)CSc2nc3ccccc3n2-c2ccccc2)cc1 | 4 | 2 | -8% | 16 | 4 | 6
Cc1cc(F)ccc1NC(=O)c1ccc2nc(Cc3ccccc3)oc2c1 | · | 7 | -2% | -20 | 15 | 2
CCn1c(C)nnc1SCC(=O)Nc1ccc(C(C)=O)cc1 | 1 | -2 | -1% | 58 | 4 | 0
COc1ccc(NC(=O)c2cc(C3CCCCN3C(=O)C3CC3)on2)c(C)c1 (stereo unspecified) | -111* | -23 | · | · | · | ·
Cc1ccc(CC(=O)Nc2ccccc2-c2ccccc2)cc1C | -4 | -3 | 4% | 7 | 1 | 4
c1ccc2c(c1)nc(NCc1ccc3c(c1)OCO3)n2CCN1CCOCC1 | -20 | -3 | 15% | -30* | 0 | -7
Cc1ccc(S(=O)(=O)N(C)C)cc1NC(=S)NC(C)CCCC(C)C (stereo unspecified) | ? | -13 | 18% | -12 | 6 | -4
SMILES | D3 antag | DRD3 agonist | ERG Ets-DNA blk | D1 antagonist | D1 agonist | D1 PAM
CCNc1nc(Oc2ccc(=O)n(C)n2)nc(N2CCOCC2)n1 | 0 | 5 | -6% | 8 | 4 | -5
CSc1ccc(N2CCN(CCCNC(=O)Nc3ccccc3F)CC2)cc1 | ? | 31* | -6% | -4 | 75* | -24
COc1cc(CNCc2ccc(Br)cc2)cc(OC)c1 | -7 | -14 | -2% | -4 | 82* | -8
CCNC(=O)c1cc(Cl)ccc1OC | -7 | 3 | 0% | -21 | 1 | 1
Cc1ccc(Cn2c(-c3ccccc3)nc3ccccc32)cc1 | · | 0 | 1% | 2 | 15 | -3
CCC1Cc2c(nc(N)c3c(N)nc(N4CCCCC4)c(C#N)c23)O1 (stereo unspecified) | 9 | 7 | 0% | -31* | 0 | -5
O=[N+]([O-])c1cccc(S(=O)(=O)Nc2nc3ccccc3nc2Nc2cccc(S(=O)(=O)N3CCCCC3)c2)c1 | -6 | 14 | -4% | -32* | 20 | -6
CCCn1c(CCNc2nc(-c3cccc(Br)c3)cs2)nc2ccccc21 | 35 | 33* | 11% | · | · | ·
O=[N+]([O-])c1cccc(OCCCN2CCC(Cc3ccccc3)CC2)c1 | -101* | -21 | -4% | · | · | ·
C#Cc1ccc([C@H]2C=C(C(=O)OCC=C)O[C@@H](OCc3ccc(CO)cc3)C2)cc1 | 13 | 4 | 3% | · | · | ·
CCc1cccc(C)c1NC(=O)CSc1nnc(CC)n2c1cc1occc12 | · | 1 | -1% | 7 | 1 | 0
COc1cc(OC)cc(-c2cc3nc(C)c(CCC(=O)Nc4ccc(F)c(Cl)c4)c(C)n3n2)c1 | · | 0 | -6% | -9 | 2 | -2
Cc1cc(C)c2nc(N3CCC(C(=O)NCc4ccccn4)CC3)sc2c1 | 4 | -1 | 11% | -2 | 2 | -1
O=C(CSc1ccc([N+](=O)[O-])cc1)Nc1cccc(S(=O)(=O)Nc2ccccc2F)c1 | -2 | 1 | -8% | -11 | 10 | -9
COc1ccccc1-c1nc2ccccc2n(CC(C)C)c1=O | 6 | -4 | · | · | · | ·
CCC(=O)c1ccc(OCC(=O)OCC(=O)NC2CCCCCCC2)cc1 | -5 | -1 | -16% | -39* | 11 | -4
NC(=O)C1CCN(CC(=O)Nc2ccc3c(c2)OCCO3)CC1 | -28 | 4 | -7%[15.4 µM] | · | · | ·
COc1ccc(C(=O)N(C)C2(C)CCS(=O)(=O)C2)cc1OC (stereo unspecified) | -11 | 9 | -6% | 14 | 1 | -4
Oc1ccccc1C(Nc1nccs1)c1ccc2cccnc2c1O (stereo unspecified) | -8 | 33* | 2% | 3 | 0 | 1
CCn1nnnc1SCC(=O)Nc1nc2ccc(OC)cc2s1 | 2 | 0 | -29% | 30 | 1 | 4
COc1ccc(C(=O)NCCNC(=O)c2ccc(OC)cc2)cc1 | 0 | -6 | -11% | · | · | ·
CSc1ccc(C=NNc2ccc(S(=O)(=O)Nc3ccccc3C(=O)O)cc2[N+](=O)[O-])cc1 | 9 | -4 | 0% | · | · | ·
COc1ccccc1/C=C/CN1CCCC(CO)(CCc2ccccc2)C1 (stereo unspecified) | -96* | -23 | -6% | -18 | 1 | 0
O=c1[nH]c(=S)n(-c2ccc(Br)cc2)c2ncccc12 | 25 | -3 | 4% | · | · | ·
COc1ccc(-c2noc(CN(C)CCC3CCCCO3)n2)cc1 (stereo unspecified) | 10 | 35* | 19% | 14 | 5 | -5
